Each structure is given as a SMILES string. Activity calls are given as the source filed them.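 Rule for the calls: active = AC50 at most tenfold above the top tested concentration; inconclusive = flat fit with 30 to 70% activity, or a poor fit; inactive = AC50 over tenfold above the top dose.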

This test in a line: inhibition of yeast nuclear histone deacetylase activity – cell lysate, fluorescence, yeast nuclear extract, mechanism study for Sdo1 growth activator project, dose response (AID 463208). The conditions noted are these: yeast nuclear extract HDAC activity, fluorogenic substrate.
With `CC(=O)N(c1ccccc1)C1C(=O)C(=O)c2ccccc2C1=O` (configuration not stated), the AC50 (as a rule, the concentration at which the activity in the assay is half-maximal) is > 50 µM (inactive). For `Cc1ccc(Cn2c(Sc3nccc(C)n3)nc3c2c(=O)[nH]c(=O)n3C)cc1` the value was > 50 µM (inactive); for `Cc1nc(CS(=O)(=O)c2ccccc2)cc(N2CCOCC2)n1`, > 50 µM (inactive); for `Cc1ccc(NC(=O)c2ccc(NCC3CCCO3)c([N+](=O)[O-])c2)cc1` (configuration not stated), > 50 µM (inactive). On to `O=C(CSc1nc(-c2cccs2)cc(C(F)(F)F)n1)NCc1ccco1`, for which the AC50 was > 50 µM (inactive). For `O=C(O)CCCn1nc(C(F)(F)F)c2c1CCCCC2` the value was > 50 µM (inactive); for `CCN(CC)CCCNC(=O)C1CCNCC1`, > 50 µM (inactive). For `CCOC(=O)/C=C1\SCC(=O)N1CC(=O)NC1CCCCC1` the value was > 50 µM (inactive); for `O=C(C(c1ccccc1)c1ccccc1)N(Cc1ccco1)C1CCS(=O)(=O)C1` (configuration not stated), > 50 µM (inactive); for `CC(/C=C/C(=O)NO)=C\[C@@H](C)C(=O)c1ccc(N(C)C)cc1`, < 0.00075 µM (active). In the case of `CC(C(=O)Nc1cccnc1)N1C(=O)c2ccccc2C1=O` (configuration not stated) it was > 50 µM (inactive); in that of `Cc1nn(-c2ccccc2)c(C)c1NC(=O)c1cccs1`, > 50 µM (inactive). Take `CCOC(=O)/C=C1\SCC(=O)N1CC(=O)NC12CC3CC(CC(C3)C1)C2`: the AC50 was > 50 µM (inactive). For `CC(C(=O)Nc1cccnc1)N1Cc2ccccc2C1=O` (configuration not stated) the value was > 50 µM (inactive); for `CC(C(=O)Nc1ccccc1)N1C(=O)c2ccccc2C1=O` (configuration not stated), > 50 µM (inactive); for `CN(C)CCCNC(=O)C1CCNCC1`, > 50 µM (inactive).

With `COc1ccc(-c2nc3ccccc3o2)cc1NC(=O)c1ccc(Br)o1`, the AC50 was > 50 µM (inactive). Regarding `O=C(Nc1ccccc1)c1ccc(NCC2CCCO2)c([N+](=O)[O-])c1` (configuration not stated), the AC50 was > 50 µM (inactive).

As for `CC(=O)N(C1=C(Cl)C(=O)c2ccccc2C1=O)C1CCCCC1`, the AC50 is > 50 µM (inactive).

Turning to `Cc1ccc(Cn2c(CN3CC(C)OC(C)C3)nc3c2c(=O)n(C)c(=O)n3C)cc1` (configuration not stated), the AC50 is > 50 µM (inactive).

On to `Cc1nn(Cc2ccc(Cl)cc2)c(C)c1NC(=O)CSc1n[nH]c(C)c1[N+](=O)[O-]`, for which the AC50 is > 50 µM (inactive). In the case of `Cc1c(/C=N/NC(=O)c2cccc(F)c2)cnn1C` it was > 50 µM (inactive).

These data come from PubChem BioAssay AID463208 (Broad Institute, 2010).
